Most compounds without a hit are left out; they make up all but 2.2% or so of the library.
aSyn UTR inh – MLPCN primary screen, SNCA 5' untranslated region | alpha-synuclein 5'UTR reporter, inhibitor activity | AID 1813, 2009 | 300,000 compounds, 0.82% hits | inhibition, % (tested at 7.5 µM); in the data active = inhibition above about 60%; inconclusive = no clear call, values can overlap the other calls;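 also: H4 neuroglioblastoma cells stably carrying SNCA 5'UTR luciferase fusion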
KLF5 inhibitor – KLF5 expression inhibitors, primary screen, DLD-1 cells, luminescence; DLD-1 KLF5 promoter-luciferase reporter; inhibition, % at 5 µM; 290,000 compounds, 0.23% hits;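 active = inhibition above a per-plate limit of that plate's mean compound inhibition plus 3 SD, cut at about 60% in these data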;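 also: higher means less KLF5 promoter-driven luciferase light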
IEC-6 tox – cytotoxicity in IEC-6 intestinal epithelial cells, primary screen, cytotoxicity control for KLF5 inhibitor project, cell-based, luminescence; IEC-6 cytotoxicity, luminescence viability; inhibition, % at 5 µM; 290,000 compounds, 0.78% hits
Ba/F3 V617F tox – reduced viability of JAK2V617F-dependent Ba/F3 cells, primary screen, JAK2V617F inhibitor project, cell-based, Ba/F3 EpoR-JAK2V617F, luminescence | ATP luminescence | 220,000 compounds, 1.1% hits | inhibition, % at 5.6 µM;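 active = inhibition above the campaign mean plus 3 SD over all tested compounds, cut at about 24% in these data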;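 also: cytokine-independent growth of Ba/F3 cells driven by EpoR plus mutant JAK2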
APP 5UTR inh – inhibitors of APP translation via 5'UTR reporter, primary screen, APP 5'UTR luciferase, SH-SY5Y cells; 190,000 compounds, 0.82% hits; SH-SY5Y APP 5'UTR-luciferase reporter, luminescence; inhibition, % at 2 µM;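 active = inhibition above a set limit, derived from the sample mean plus 3 SD, cut at about 45% in these data; inconclusive = one replicate passes the limit while the other fails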
BaF3 tox – parental Ba/F3 cell viability inhibition, counter-screen for JAK2V617F inhibitor project, murine pro-B, CellTiter-Glo luminescence; CellTiter-Glo ATP luminescence; inhibition, % at 5.6 µM; 220,000 compounds, 1.1% hits; AID 1486, 2009;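 active = inhibition above a per-campaign cutoff, the mean inhibition of all tested compounds plus 3 SD, cut at about 27% in these data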
IEC-6 tox confirm – cytotoxic compounds in IEC-6 epithelial cells, confirmation, cytotoxicity control, cell-based, luminescence; shares compounds with IEC-6 tox; IEC-6 rat intestinal epithelial viability; inhibition, % at 5 µM; 1,900 compounds, 63% hits; AID 1907, 2009
A number is an active result; . = inactive; ? = inconclusive; / = no result shown. Rule as the data show it, unless noted: active = inhibition above about 22%; inactive = the rest.

SMILES	aSyn UTR inh	KLF5 inhibitor	IEC-6 tox	Ba/F3 V617F tox	APP 5UTR inh	BaF3 tox	IEC-6 tox confirm
COc1ccccc1C(CNc1ccc(S(=O)(=O)N2CCCC2)cc1[N+](=O)[O-])N(C)C (centres undefined)	.	.	22	/	/	/	.
CN(CC1CCCO1)S(=O)(=O)c1ccc(C(=O)Nc2nnc(-c3ccccc3)o2)cc1 (centres undefined)	.	.	27	/	/	/	.
CC[n+]1c(/C=C/c2ccc(N(C)C)cc2)ccc2ccccc21	.	.	47.8	101.2	.	95.2	76.0
C/C(=N\NC(=O)c1cc(C2CC2)nc2ccccc12)c1ccc(O)cc1O	74	.	51	/	/	/	43
CCN(CC)C(CNC(=O)c1cc(=O)[nH]c2ccccc12)c1ccccc1Cl (centres undefined)	.	.	.	/	/	/	/
COc1ccc(S(=O)(=O)N2CCCOC2CNC(=O)C(=O)NCCc2ccco2)cc1C (centres undefined)	.	.	28.5	/	/	/	.
C=CCN(CC=C)Cc1c(O)ccc2c(=O)c(-c3ccccc3)coc12	.	.	.	/	/	/	/
CCC(=O)Nc1c(C#N)c2nc3ccccc3nc2n1C1CCCCC1	.	.	.	.	.	.	/
CCc1ccccc1NC(=O)CN(C1CCCCC1)S(C)(=O)=O	.	.	.	/	/	/	/
O=C(Nc1cccc(NC(=O)c2ccc([N+](=O)[O-])o2)c1)c1ccco1	.	.	99	/	/	/	35
CC(NC(=O)c1cccs1)C(S)c1ccccc1 (centres undefined)	.	.	.	/	/	/	/
CCCN1CNC(=S)N(c2ccc(C(=O)OCC)cc2)C1	.	.	.	.	.	.	/
Cc1ccc(S(=O)(=O)CCC(=O)N(C)C2CCCCC2)cc1	.	.	.	/	/	/	/
O=C(Nc1ccccc1Cl)c1ccc([N+](=O)[O-])o1	.	.	47	/	/	/	.
COc1cc(C(CC(=O)Nc2cc(C)ccn2)N2Cc3ccccc3C2=O)cc(OC)c1OC (centres undefined)	.	.	.	/	/	/	/
CC(=O)C1=NN(c2ccccc2)C(c2ccc3c(c2)OCO3)N1c1ccc(N2CCOCC2)cc1 (centres undefined)	.	.	.	.	.	.	/
C=CCN=c1scc(-c2ccc3c(c2)NC(=O)CO3)n1/N=C(\C)c1ccccn1	/	.	41.0	100.4	51.6	90.5	30.8
COc1ccc(CCNC(=O)C(=O)NCC2OCCN2S(=O)(=O)c2ccccc2)cc1 (centres undefined)	.	.	.	/	/	/	/
Cc1nc2ccccc2c2oc(C(=O)NCCCN3CCCC(C)C3)cc12 (centres undefined)	.	.	.	/	/	/	/
O=C(NC12CC3CC(CC(C3)C1)C2)c1ccc([N+](=O)[O-])o1	.	.	66	/	/	/	25
Cc1ccc2nc(SCC(=O)Nc3cc(C(F)(F)F)ccc3N3CCOCC3)[nH]c2c1	96	.	82	78	94	75	60
COc1ccc(/C=C/C(=O)c2cc(F)ccc2OC(=O)c2ccccc2)cc1OC	67.1	.	46.2	.	89.5	.	37.0
CCOC(=O)c1[nH]c2c(c1C)C(=O)CC(c1ccc(F)cc1)C2 (centres undefined)	?	.	42.2	56.0	92.5	56.0	59.7
CC(C)(C)c1ccc(C(CC(=O)O)NC(=O)C23CC4CC(CC(C4)C2)C3)cc1 (centres undefined)	.	.	.	/	/	/	/
CC(/C=C/c1ccccc1)=N\NC(=O)c1cc(C)nc2ccccc12	.	.	40	33	/	52	.
SMILES	aSyn UTR inh	KLF5 inhibitor	IEC-6 tox	Ba/F3 V617F tox	APP 5UTR inh	BaF3 tox	IEC-6 tox confirm
CC[n+]1ccccc1/C=C/c1ccc(N(C)C)cc1	.	.	22.3	99.3	.	76.2	22.9
Cn1c(=O)c2c(nc(NCc3cccnc3)n2Cc2cccc(C(F)(F)F)c2)n(C)c1=O	.	.	25	53	.	53	25
Cc1ccccc1OCCOC(=O)c1c(-c2ccccc2)noc1C	.	.	53.5	/	/	/	27.6
O=C(c1c(Cl)nc2sccn12)N1CCN(c2cccc(Cl)c2)CC1	.	.	63.2	78.3	94.1	75.9	43.7
CCCCCCCn1ccc(=N)cc1	?	.	23	97	.	77	32
O=C(NCc1ccccn1)c1ccc(OC2CCN(Cc3ccc(F)cc3F)CC2)cc1	.	.	.	/	/	/	/
CCC1CCCCN1C(=O)c1cc(COc2ccc3ncccc3c2)on1 (centres undefined)	.	.	23	68	.	68	.
COc1ccc(C)cc1S(=O)(=O)NCC(c1ccc2c(c1)OCO2)N1CCN(C)CC1 (centres undefined)	.	/	/	/	/	/	/
CC1CCCN(C(=O)c2cc3ccccc3cc2O)C1 (centres undefined)	.	.	.	/	/	/	/
CCN(CC)CCn1c2ccccc2c2nc3ccc([N+](=O)[O-])cc3cc21	.	.	36.4	77.7	/	76.5	31.6
NCC(=O)Nc1ccc(Cl)cc1C(=O)c1ccc[nH]1	.	.	31	58	/	37	.
Cc1c(C(N)=O)sc2ncn(CC(=O)N(C)C3CCCCC3)c(=O)c12	.	.	.	/	/	/	/
COc1ccc(C2C(C(=O)Nc3cc(OC)c(OC)c(OC)c3)c3ccccc3C(=O)N2C)cc1 (centres undefined)	97.9	.	58.9	41.4	69.0	61.0	59.9
Cc1ccc(NC(=O)C2CCN(S(=O)(=O)c3ccc(N4CCCC4=O)cc3)CC2)cc1Cl	.	.	27	/	/	/	.
O=C(Nc1ccc(NC(=O)c2ccc([N+](=O)[O-])o2)cc1Cl)c1ccco1	.	.	101	/	/	/	27
CCN1/C(=C\c2ccc3cc(C)ccc3[n+]2CC)Sc2cc(C)c(C)cc21	.	.	37	100	.	71	28
CC1Cc2ccccc2N1S(=O)(=O)c1cccc(C(=O)NCCCO)c1 (centres undefined)	.	.	.	.	.	.	/
COc1ccccc1C(=O)N1CCN(c2cccc(Cl)c2)CC1	64.4	.	77.4	80.1	94.8	82.6	54.6
C/C(=N\NC(=O)c1cc(C)nc2ccccc12)c1cccs1	.	.	29	.	/	.	.
CCOC(=O)c1cc(-c2ccccc2)n(CC2CC(c3ccc(OC)cc3)=NO2)n1 (centres undefined)	.	.	.	/	/	/	/
c1cnc2c(c1)ccc1cccnc12	85	.	70	.	.	.	80
CC(C)(C)c1ccc(/C=N/Nc2nncn2N)cc1	.	.	.	/	/	/	/
Cc1cc(C(=O)NN=C2CCCC2)c2ccccc2n1	.	/	/	/	/	/	/
Nc1ccc(N=Nc2ccccc2)c(N)n1	.	.	.	.	.	.	/
CCn1cc(CNC(=O)c2cc(COc3ccc(F)cc3Cl)on2)cn1	.	.	.	.	.	.	/
CCCCc1nc2cc(C(=O)N3CCCCC3CCNC(C)=O)ccc2o1 (centres undefined)	.	.	.	/	/	/	/
Nc1nc(-c2cccnc2)nn1C(=O)c1ccccc1Cl	.	.	36.1	.	.	.	.

Compound activity as filed in PubChem.
